“And” between values parts separate entries of the source, which are not always exact repeats. Equal values may be shown once. The source holds several records for some structures; these can differ, active in one and inactive in another. The source made the active and inactive calls. Cut-off read from the data, not from the text of the source, unless noted: active = parasite load remaining mostly below about 12% (no sharp cut-off); inactive = mostly above about 10%.
assay: reducers of polyQ inclusions in PC12 cells, cell-based, NGF-treated PC12, GFPQ80 (AID 1614); details: PC12 NGF-treated GFP-polyQ80 inclusion reduction;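 note: lower means fewer inclusions and 0 means no inclusions at all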

**Q.** With `O=C1CC2OCC=C3CN4CC[C@]56c7ccccc7N1C5[C@H]2[C@H]3CC46` (stereo partly drawn) as the compound, how does the inclusion score read?
**A.** 1

**Q.** With `C[C@H]1O[C@@H](O[C@H]2[C@@H](O)C[C@H](O[C@H]3[C@@H](O)C[C@H](O[C@H]4CC[C@]5(C)C6CC[C@]7(C)[C@@H](C8=CC(=O)OC8)CC[C@]7(O)C6CC[C@@H]5C4)O[C@@H]3C)O[C@@H]2C)C[C@H](O)[C@@H]1O` (stereo partly drawn) as the compound, how does the inclusion score read?
**A.** 2

**Q.** With `CO[C@H]1[C@H](O)[C@H](O[C@H]2CC[C@]3(C)C4CC[C@]5(C)C(C6=CC(=O)OC6)CC[C@]5(O)C4CC[C@@H]3C2)O[C@@H](C)[C@@H]1O` (stereo partly drawn) as the compound, how does the inclusion score read?
**A.** 2

**Q.** With `COc1ccc2c(c1OC)C(=O)O[C@H]2[C@H]1c2cc3c(cc2CCN1C)OCO3` as the compound, how does the inclusion score read?
**A.** 2

**Q.** With `COc1ccc2c(c1)[C@]13CCCC[C@H]1[C@H](C2)N(C)CC3` as the compound, how does the inclusion score read?
**A.** 2

**Q.** With `C/C=C(\C)C(=O)O[C@H]1C[C@@H](OC(C)=O)[C@@]2(C(=O)OC)CO[C@@H]3C2[C@]12CO[C@](O)(C(=O)OC)[C@H]2[C@](C)(C12O[C@@]1(C)[C@H]1C[C@@H]2OC2OC=C[C@@]21O)[C@@H]3O` (stereo partly drawn) as the compound, how does the inclusion score read?
**A.** 2

**Q.** With `C[C@@H]1CC[C@H]2[C@@H](C)C(=O)O[C@@H]3OC4(C)CC[C@@H]1[C@]32OO4` as the compound, how does the inclusion score read?
**A.** 2

**Q.** For `C=C1C2CC[C@H]3[C@]4(C)C[C@H](OC5OC(CO)C(OS(=O)(=O)O)C(OS(=O)(=O)O)C5OC(=O)CC(C)C)C[C@@H](C(=O)O)[C@H]4CC[C@]3(C2)[C@H]1O` (stereo partly drawn), which inclusion score is on record?
**A.** 2

**Q.** For `CCC(C)C(=O)O[C@H]1[C@H](O)C2C(CN3CC(C)CCC3[C@@]2(C)O)C2C[C@]34O[C@]5(O)C(OC(=O)C(C)(O)C(C)O)CC[C@@]3(C)C5C(OC(C)=O)[C@@H](OC(C)=O)C4[C@@]21O` (stereo partly drawn), which inclusion score is on record?
**A.** 2

assay: suppressors of polyglutamine aggregation in yeast, 75Q-TubH (AID 1616); details: S. cerevisiae 75Q-TubH polyglutamine aggregation suppression; stronger effect = higher value

**Q.** Which aggregation suppression score does the source give for `O=C1CC2OCC=C3CN4CC[C@]56c7ccccc7N1C5[C@H]2[C@H]3CC46` (stereo partly drawn) here?
**A.** 0.688

**Q.** Which aggregation suppression score does the source give for `C[C@H]1O[C@@H](O[C@H]2[C@@H](O)C[C@H](O[C@H]3[C@@H](O)C[C@H](O[C@H]4CC[C@]5(C)C6CC[C@]7(C)[C@@H](C8=CC(=O)OC8)CC[C@]7(O)C6CC[C@@H]5C4)O[C@@H]3C)O[C@@H]2C)C[C@H](O)[C@@H]1O` (stereo partly drawn) here?
**A.** 0.858

**Q.** Which aggregation suppression score does the source give for `CO[C@H]1[C@H](O)[C@H](O[C@H]2CC[C@]3(C)C4CC[C@]5(C)C(C6=CC(=O)OC6)CC[C@]5(O)C4CC[C@@H]3C2)O[C@@H](C)[C@@H]1O` (stereo partly drawn) here?
**A.** 1.46

**Q.** Which aggregation suppression score does the source give for `COc1ccc2c(c1OC)C(=O)O[C@H]2[C@H]1c2cc3c(cc2CCN1C)OCO3` here?
**A.** 1.24

**Q.** Which aggregation suppression score does the source give for `COc1ccc2c(c1)[C@]13CCCC[C@H]1[C@H](C2)N(C)CC3` here?
**A.** 1.29

**Q.** With `C/C=C(\C)C(=O)O[C@H]1C[C@@H](OC(C)=O)[C@@]2(C(=O)OC)CO[C@@H]3C2[C@]12CO[C@](O)(C(=O)OC)[C@H]2[C@](C)(C12O[C@@]1(C)[C@H]1C[C@@H]2OC2OC=C[C@@]21O)[C@@H]3O` (stereo partly drawn) as the compound, how does the aggregation suppression score read?
**A.** 1

**Q.** With `C[C@@H]1CC[C@H]2[C@@H](C)C(=O)O[C@@H]3OC4(C)CC[C@@H]1[C@]32OO4` as the compound, how does the aggregation suppression score read?
**A.** 0.15

**Q.** For `C=C1C2CC[C@H]3[C@]4(C)C[C@H](OC5OC(CO)C(OS(=O)(=O)O)C(OS(=O)(=O)O)C5OC(=O)CC(C)C)C[C@@H](C(=O)O)[C@H]4CC[C@]3(C2)[C@H]1O` (stereo partly drawn), which aggregation suppression score is on record?
**A.** 1.68

**Q.** For `CCC(C)C(=O)O[C@H]1[C@H](O)C2C(CN3CC(C)CCC3[C@@]2(C)O)C2C[C@]34O[C@]5(O)C(OC(=O)C(C)(O)C(C)O)CC[C@@]3(C)C5C(OC(C)=O)[C@@H](OC(C)=O)C4[C@@]21O` (stereo partly drawn), which aggregation suppression score is on record?
**A.** 1.75

**Q.** Which aggregation suppression score does the source give for `CC(=O)C1=C(O)C2C3c4c[nH]c5cccc(c45)CC3C(C)(C)N2C1=O` (stereo not drawn) here?
**A.** 0.0191

assay: hESC survival regulators, cell-based (AID 493140; call rule not given here;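 note: cells exposed to compounds for four days before counting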); details: human embryonic stem cell survival screen; stronger effect = higher value

**Q.** Which survival does the source give for `C[C@@H]1CC[C@H]2[C@@H](C)C(=O)O[C@@H]3OC4(C)CC[C@@H]1[C@]32OO4` here?
**A.** 4.67 (inactive)

**Q.** With `C=C1C2CC[C@H]3[C@]4(C)C[C@H](OC5OC(CO)C(OS(=O)(=O)O)C(OS(=O)(=O)O)C5OC(=O)CC(C)C)C[C@@H](C(=O)O)[C@H]4CC[C@]3(C2)[C@H]1O` (stereo partly drawn) as the compound, how does the survival read?
**A.** 8.25 (inactive)

**Q.** With `CC[C@]12CCCN3CCc4c(n(c5ccccc45)[C@](O)(C(=O)OC)C1)[C@@H]32` as the compound, how does the survival read?
**A.** 6.25 (inactive)

assay: liver-stage malaria parasite growth inhibition, primary screen, cell-based, HepG2, luciferase luminescence, HepG2 viability (AID 624349);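 note: 100% = mean of DMSO negative control wells on the same plate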; details: P. berghei liver stage in HepG2, luciferase luminescence, concentration not given here; parasite load remaining: stronger effect = lower value; viability: measured here: HepG2 viability without parasites

**Q.** What does the source list for `O=C1CC2OCC=C3CN4CC[C@]56c7ccccc7N1C5[C@H]2[C@H]3CC46` (stereo partly drawn)?
**A.** parasite load remaining: 113% (inactive) and 54.7% (inactive); viability: 71.9% and 95.5%

**Q.** Which parasite load remaining does the source give for `COc1ccc2c(c1OC)C(=O)O[C@H]2[C@H]1c2cc3c(cc2CCN1C)OCO3` here?
**A.** 124% (inactive)

**Q.** What about the viability of the same compound?
**A.** 70.9%

**Q.** With `COc1ccc2c(c1)[C@]13CCCC[C@H]1[C@H](C2)N(C)CC3` as the compound, how does the viability read?
**A.** 71.2%

**Q.** And the parasite load remaining?
**A.** 84.3% (inactive)

**Q.** Which results are given for `COc1ccc2c(c1OC)C(=O)O[C@@H]2[C@@H]1c2cc3c(cc2CCN1C)OCO3`?
**A.** viability: 68.5%; parasite load remaining: 190% (inactive)

**Q.** Which results are given for `C/C=C(\C)C(=O)O[C@H]1C[C@@H](OC(C)=O)[C@@]2(C(=O)OC)CO[C@@H]3C2[C@]12CO[C@](O)(C(=O)OC)[C@H]2[C@](C)(C12O[C@@]1(C)[C@H]1C[C@@H]2OC2OC=C[C@@]21O)[C@@H]3O` (stereo partly drawn)?
**A.** viability: 97.8%; parasite load remaining: 62.6% (inactive)

**Q.** For `CNC(C)[C@@H]1CC[C@@H](N)[C@@H](OC2[C@@H](N)C[C@@H](N)[C@H](OC3OC[C@](C)(O)[C@H](NC)[C@H]3O)[C@H]2O)O1` (stereo partly drawn), which viability is on record?
**A.** 74.9% and 95.7%

**Q.** What about the parasite load remaining of the same compound?
**A.** 99.6% (inactive) and 66.4% (inactive)

**Q.** With `C[C@@H]1CC[C@H]2[C@@H](C)C(=O)O[C@@H]3OC4(C)CC[C@@H]1[C@]32OO4` as the compound, how does the viability read?
**A.** 72.2%

**Q.** And the parasite load remaining?
**A.** 71.2% (inactive)

**Q.** For `CNC(Cc1c[nH]c2ccccc12)C(=O)O` (stereo not drawn), which viability is on record?
**A.** 73.8%

**Q.** And the parasite load remaining?
**A.** 105% (inactive)

**Q.** With `O=C1OCCN1/N=C/c1ccc([N+](=O)[O-])o1` as the compound, how does the parasite load remaining read?
**A.** 1.08% (active) and 4.96% (inactive)

**Q.** What about the viability of the same compound?
**A.** 58.1% and 96.5%

**Q.** Which viability does the source give for `C[C@@H]1CC[C@@]2(NC1)O[C@H]1C[C@H]3C4CC=C5C[C@@H](O)CC[C@]5(C)C4CC[C@]3(C)C1[C@@H]2C` (stereo partly drawn) here?
**A.** 93.1%

**Q.** What about the parasite load remaining of the same compound?
**A.** 57% (inactive)

**Q.** Which results are given for `C[C@@H]1C(=O)OC2[C@H](O)C34[C@@H]5OC(=O)[C@@]3(O[C@@H]3OC(=O)[C@H](O)[C@@]34[C@H](C(C)(C)C)[C@H]5O)[C@]21O` (stereo partly drawn)?
**A.** parasite load remaining: 84.4% (inactive); viability: 70.9%

**Q.** Which parasite load remaining does the source give for `CCC(C)C(=O)O[C@H]1[C@H](O)C2C(CN3CC(C)CCC3[C@@]2(C)O)C2C[C@]34O[C@]5(O)C(OC(=O)C(C)(O)C(C)O)CC[C@@]3(C)C5C(OC(C)=O)[C@@H](OC(C)=O)C4[C@@]21O` (stereo partly drawn) here?
**A.** 75% (inactive)

**Q.** And the viability?
**A.** 68.5%

**Q.** What does the source list for `C[C@]12CCC3C(CC[C@H]4CC(=O)CC[C@]34C)C1CCC2=O` (stereo partly drawn)?
**A.** viability: 96.1%; parasite load remaining: 63.7% (inactive)

From PubChem BioAssay
